Results taken from PubChem BioAssay AID1159580 (chemical genetic matrix, 2015).
Several values for one entry are separate records, joined by “and”; a condition that tells them apart may be missing. Identical values can stand only once. The campaign covered roughly 5,500 compounds. About 2,000 (36%) were called active. Not shown: some 18% with an inconclusive outcome. This is one part of the list. Values without a mark were called inactive. No stated cut-off is given here; in the data, active means normalized growth mostly below about 0.91 (no sharp cut-off); inconclusive means no clear call, values can overlap the other calls; inactive means mostly above about 0.92.

Assay: chemical genetic growth profiling, strain panel (AID 1159580);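 further: tested at 20 µM; growth read once vehicle control cultures reached saturation at 30 °C; 1 = growth at the plate median or of vehicle wells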
Details: growth OD

Q: Which results are given for `O=c1[nH]c2ccccc2n1C1CCN(CCCC(c2ccc(F)cc2)c2ccc(F)cc2)CC1`?
A: normalized growth (S. cerevisiae deletion strains, locus YJR075W, strain HOC1, stronger effect = lower value): 0.954 and 0.993; normalized growth (S. cerevisiae deletion strains, locus YKL009W, strain mrt4, stronger effect = lower value): 0.963; normalized growth (S. cerevisiae deletion strains, locus YKL068W, stronger effect = lower value): 0.993; normalized growth (S. cerevisiae deletion strains, locus YKL085W, strain MDH1 (second series), stronger effect = lower value): 0.99; normalized growth (S. cerevisiae deletion strains, locus YKL085W, strain MDH1, stronger effect = lower value): 0.99; normalized growth (S. cerevisiae deletion strains, locus YKL160W, strain elf1, stronger effect = lower value): 0.914; normalized growth (S. cerevisiae deletion strains, locus YKL190W, strain CNB1, stronger effect = lower value): 0.974; normalized growth (S. cerevisiae deletion strains, locus YKR001C, strain vps1, stronger effect = lower value): 0.939; normalized growth (S. cerevisiae deletion strains, locus YKR026C, strain gcn3, stronger effect = lower value): 1.03; normalized growth (S. cerevisiae deletion strains, locus YKR091W, strain srl3, stronger effect = lower value): 1.01; normalized growth (S. cerevisiae deletion strains, locus YLL001W, strain dnm1, stronger effect = lower value): 0.893 (active); normalized growth (S. cerevisiae deletion strains, locus YLL026W, stronger effect = lower value): 0.988; normalized growth (S. cerevisiae deletion strains, locus YLL041C, strain sdh2, stronger effect = lower value): 1.02; normalized growth (S. cerevisiae deletion strains, locus YLR027C, strain aat2, stronger effect = lower value): 0.927; normalized growth (S. cerevisiae deletion strains, locus YLR039C, strain RIC1, stronger effect = lower value): 1.02; normalized growth (S. cerevisiae deletion strains, locus YLR058C, strain SHM2, stronger effect = lower value): 0.977; normalized growth (S. cerevisiae deletion strains, locus YLR102C, strain apc9, stronger effect = lower value): 0.993; normalized growth (S. cerevisiae deletion strains, locus YLR113W, strain HOG1, stronger effect = lower value): 0.967; normalized growth (S. cerevisiae deletion strains, locus YLR221C, strain rsa3, stronger effect = lower value): 0.932; normalized growth (S. cerevisiae deletion strains, locus YLR258W, strain gsy2, stronger effect = lower value): 0.981; normalized growth (S. cerevisiae deletion strains, locus YLR262C, strain YPT6 (second series), stronger effect = lower value): 1.06; normalized growth (S. cerevisiae deletion strains, locus YLR262C, strain YPT6, stronger effect = lower value): 1.04; normalized growth (S. cerevisiae deletion strains, locus YLR268W, strain sec22, stronger effect = lower value): 0.98; normalized growth (S. cerevisiae deletion strains, locus YLR320W, strain mms22, stronger effect = lower value): 0.784 (active); normalized growth (S. cerevisiae deletion strains, locus YLR330W, strain CHS5, stronger effect = lower value): 0.995; normalized growth (S. cerevisiae deletion strains, locus YLR342W, strain FKS1 (second series), stronger effect = lower value): 0.94; normalized growth (S. cerevisiae deletion strains, locus YLR342W, strain FKS1, stronger effect = lower value): 0.936; normalized growth (S. cerevisiae deletion strains, locus YLR357W, strain rsc2, stronger effect = lower value): 0.877; normalized growth (S. cerevisiae deletion strains, locus YLR370C, strain arc18, stronger effect = lower value): 0.962; normalized growth (S. cerevisiae deletion strains, locus YLR371W, strain rom2, stronger effect = lower value): 0.989; normalized growth (S. cerevisiae deletion strains, locus YLR384C, strain iki3, stronger effect = lower value): 1.04; normalized growth (S. cerevisiae deletion strains, locus YLR418C, strain cdc73, stronger effect = lower value): 0.921; normalized growth (S. cerevisiae deletion strains, locus YML016C, strain PPZ1, stronger effect = lower value): 0.992; normalized growth (S. cerevisiae deletion strains, locus YML032C, strain rad52, stronger effect = lower value): 0.972; normalized growth (S. cerevisiae deletion strains, locus YML120C, strain ndi1, stronger effect = lower value): 0.939; normalized growth (S. cerevisiae deletion strains, locus YML124C, strain tub3, stronger effect = lower value): 1; normalized growth (S. cerevisiae deletion strains, locus YMR058W, strain fet3, stronger effect = lower value): 0.897 (active); normalized growth (S. cerevisiae deletion strains, locus YMR078C, strain ctf18, stronger effect = lower value): 0.983; normalized growth (S. cerevisiae deletion strains, locus YMR125W, strain sto1, stronger effect = lower value): 0.995; normalized growth (S. cerevisiae deletion strains, locus YMR129W, stronger effect = lower value): 0.966; normalized growth (S. cerevisiae deletion strains, locus YMR205C, strain PFK2, stronger effect = lower value): 0.859 (active); normalized growth (S. cerevisiae deletion strains, locus YMR223W, strain ubp8, stronger effect = lower value): 0.978; normalized growth (S. cerevisiae deletion strains, locus YMR231W, strain pep5, stronger effect = lower value): 1.02; normalized growth (S. cerevisiae deletion strains, locus YMR263W, strain SAP30, stronger effect = lower value): 0.986 and 0.997; normalized growth (S. cerevisiae deletion strains, locus YMR307W, strain GAS1, stronger effect = lower value): 1.04 and 0.999; normalized growth (S. cerevisiae deletion strains, locus YNL067W, strain RPL9B, stronger effect = lower value): 0.987; normalized growth (S. cerevisiae deletion strains, locus YNL071W, strain lat1, stronger effect = lower value): 1.01; normalized growth (S. cerevisiae deletion strains, locus YNL128W, strain TEP1, stronger effect = lower value): 0.965; normalized growth (S. cerevisiae deletion strains, locus YNL153C, strain GIM3, stronger effect = lower value): 0.974; normalized growth (S. cerevisiae deletion strains, locus YNL183C, strain NPR1, stronger effect = lower value): 0.937; normalized growth (S. cerevisiae deletion strains, locus YNL197C, strain WHI3, stronger effect = lower value): 1.1; normalized growth (S. cerevisiae deletion strains, locus YNL209W, strain ssb2, stronger effect = lower value): 1.02; normalized growth (S. cerevisiae deletion strains, locus YNL224C, strain SQS1, stronger effect = lower value): 1.01; normalized growth (S. cerevisiae deletion strains, locus YNL233W, strain BNI4, stronger effect = lower value): 0.985; normalized growth (S. cerevisiae deletion strains, locus YNL248C, strain rpa49, stronger effect = lower value): 0.878 (active); normalized growth (S. cerevisiae deletion strains, locus YNL250W, strain rad50, stronger effect = lower value): 0.986; normalized growth (S. cerevisiae deletion strains, locus YNL271C, strain bni1, stronger effect = lower value): 1.01; normalized growth (S. cerevisiae deletion strains, locus YNL298W, strain CLA4, stronger effect = lower value): 1.01; normalized growth (S. cerevisiae deletion strains, locus YNL307C, strain MCK1, stronger effect = lower value): 0.927; normalized growth (S. cerevisiae deletion strains, locus YNL322C, strain KRE1 (second series), stronger effect = lower value): 1.03; normalized growth (S. cerevisiae deletion strains, locus YNL322C, strain KRE1, stronger effect = lower value): 0.99; normalized growth (S. cerevisiae deletion strains, locus YNR049C, strain mso1, stronger effect = lower value): 0.991; normalized growth (S. cerevisiae deletion strains, locus YNR052C, strain pop2, stronger effect = lower value): 0.996; normalized growth (S. cerevisiae deletion strains, locus YOL006C, strain TOP1, stronger effect = lower value): 0.848; normalized growth (S. cerevisiae deletion strains, locus YOL012C, strain htz1): 0.998; normalized growth (S. cerevisiae deletion strains, locus YOL147C, strain pex11, stronger effect = lower value): 1; normalized growth (S. cerevisiae deletion strains, locus YOR001W, strain rrp6, stronger effect = lower value): 0.817 (active); normalized growth (S. cerevisiae deletion strains, locus YOR061W, strain CKA2, stronger effect = lower value): 0.972; normalized growth (S. cerevisiae deletion strains, locus YOR069W, strain VPS5, stronger effect = lower value): 0.991; normalized growth (S. cerevisiae deletion strains, locus YOR070C, strain gyp1, stronger effect = lower value): 0.963; normalized growth (S. cerevisiae deletion strains, locus YOR080W, strain dia2, stronger effect = lower value): 1; normalized growth (S. cerevisiae deletion strains, locus YOR083W, strain WHI5 (second series), stronger effect = lower value): 0.874; normalized growth (S. cerevisiae deletion strains, locus YOR083W, strain WHI5, stronger effect = lower value): 0.857 (active); normalized growth (S. cerevisiae deletion strains, locus YOR106W, strain vam3, stronger effect = lower value): 0.92; normalized growth (S. cerevisiae deletion strains, locus YOR136W, strain idh2, stronger effect = lower value): 0.986; normalized growth (S. cerevisiae deletion strains, locus YOR144C, strain elg1, stronger effect = lower value): 1; normalized growth (S. cerevisiae deletion strains, locus YOR184W, strain ser1, stronger effect = lower value): 0.894; normalized growth (S. cerevisiae deletion strains, locus YOR231W, strain MKK1, stronger effect = lower value): 0.984; normalized growth (S. cerevisiae deletion strains, locus YOR265W, strain rbl2, stronger effect = lower value): 0.992; normalized growth (S. cerevisiae deletion strains, locus YOR270C, strain vph1, stronger effect = lower value): 0.449 (active); normalized growth (S. cerevisiae deletion strains, locus YOR290C, strain snf2, stronger effect = lower value): 0.638 (active); normalized growth (S. cerevisiae deletion strains, locus YOR316C, strain cot1, stronger effect = lower value): 0.995; normalized growth (S. cerevisiae deletion strains, locus YPL051W, strain arl3, stronger effect = lower value): 0.954; normalized growth (S. cerevisiae deletion strains, locus YPL055C, strain LGE1, stronger effect = lower value): 0.924; normalized growth (S. cerevisiae deletion strains, locus YPL078C, strain atp4, stronger effect = lower value): 0.956; normalized growth (S. cerevisiae deletion strains, locus YPL106C, strain sse1, stronger effect = lower value): 1.07; normalized growth (S. cerevisiae deletion strains, locus YPL240C, strain hsp82, stronger effect = lower value): 1.02; normalized growth (S. cerevisiae deletion strains, locus YPL241C, strain CIN2, stronger effect = lower value): 0.986 and 1; normalized growth (S. cerevisiae deletion strains, locus YPL256C, strain CLN2, stronger effect = lower value): 0.965; normalized growth (S. cerevisiae deletion strains, locus YPR119W, strain clb2, stronger effect = lower value): 0.995; normalized growth (S. cerevisiae deletion strains, locus YPR141C, strain kar3, stronger effect = lower value): 0.996; normalized growth (S. cerevisiae deletion strains, locus YPR163C, strain tif3, stronger effect = lower value): 1; normalized growth (S. cerevisiae deletion strains, locus YPR167C, strain met16, stronger effect = lower value): 0.986; normalized growth (S. cerevisiae deletion strains, strain wtn01, stronger effect = lower value): 0.989; normalized growth (S. cerevisiae strains, strain wild type, stronger effect = lower value): 0.993
